Where “and” joins values, the source holds several entries; their conditions need not be identical. Identical values can stand only once. Records with an inconclusive call do not appear. Calls of active or inactive are those of the source. Unless noted, the call rests on the fitted dose curve; in most records, active means well fitted curve in the direction sought with a large enough effect; inconclusive means small, poorly fitted or top-dose-only effect, or another doubt; inactive means no such curve, though single readings can be large; an effect the other way counts as inactive or inconclusive.
Assays:
[1] = AP1 Signaling Pathway (AID 357; active means well fitted curve in either direction with a large enough effect, not every such curve was filed as active;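 further: ME-180 reporter cells stimulated with EGF at its EC50 level; on the % scale 0 is the no-effect control and ±100 the full control effect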); settings: ME-180 AP-1-bla reporter, EGF-induced, beta-lactamase ratio, 5 h
Method in brief: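 Read-out was the 460nm/530nm emission ratio (excitation 405nm) after CCF4 loading for 2.5 hours at room temperature. Cells carried an AP-1-driven beta-lactamase reporter, were stimulated with EC50 EGF plus compound for 5 hours, and AC50 values came from titrations.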

[2] = target: Cytochrome P450 1A2 (Homo sapiens) (UniProt P05177); test: p450-cyp1a2 (AID 410; calls by dose curve;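 further: -100% = full effect of reference inhibitor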)
Sequence of Cytochrome P450 1A2 (Homo sapiens) (P05177 whole entry, looked up): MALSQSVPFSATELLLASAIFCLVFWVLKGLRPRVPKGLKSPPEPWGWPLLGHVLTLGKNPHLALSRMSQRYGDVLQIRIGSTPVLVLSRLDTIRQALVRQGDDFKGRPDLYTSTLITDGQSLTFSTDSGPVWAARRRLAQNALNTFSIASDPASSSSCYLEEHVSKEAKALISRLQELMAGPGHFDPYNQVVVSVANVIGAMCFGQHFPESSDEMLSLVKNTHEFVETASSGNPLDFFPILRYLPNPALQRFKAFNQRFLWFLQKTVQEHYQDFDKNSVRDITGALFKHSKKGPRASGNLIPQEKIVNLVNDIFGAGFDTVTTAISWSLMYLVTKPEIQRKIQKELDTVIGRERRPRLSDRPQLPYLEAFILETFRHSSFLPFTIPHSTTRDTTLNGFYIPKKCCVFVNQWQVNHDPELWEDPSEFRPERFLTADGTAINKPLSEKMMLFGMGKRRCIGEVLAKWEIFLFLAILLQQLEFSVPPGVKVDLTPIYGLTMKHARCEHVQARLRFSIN
Method in brief: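 20nM CYP1A2, 100uM Luciferin-ME (=Km), 100mM KPO4; cpd 10 min RT; +NADPH regen, 60 min RT; stop/detect 20 min; luminescence. Normalized to furafylline 57 uM = full inhibition.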

[3] = NFAT Signaling Pathway (AID 444; active means well fitted curve in either direction with a large enough effect, not every such curve was filed as active;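 further: carbachol stimulus at about its EC50 of 1 µM final; on the % scale 0 is the no-effect control and ±100 the full control effect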); settings: Jurkat NFAT-bla M1, carbachol, beta-lactamase ratio, 5 h
Method in brief: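 Read-out: CCF4 FRET ratio (460 nm/530 nm) after 1 h RT dye loading, used for %activity and AC50 from titration series. Cells: Jurkat NFAT-β-lactamase/M1 line, treated with compound plus 1 uM carbachol for 5 h, 37 °C.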

[4] = Stat Signaling Pathway (AID 446; active means well fitted curve in either direction with a large enough effect, not every such curve was filed as active;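 further: ME-180 cervical cancer cells given 40 pM IL-6 alongside compound; SIE-controlled beta-lactamase reporter measured as 460/530 nm FRET emission ratio; on the % scale 0 is the no-effect control and ±100 the full control effect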); settings: ME-180 (cervical carcinoma) SIE beta-lactamase reporter, IL-6 stimulated, 5 h
Method in brief: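 Compound effects on IL-6-induced STAT reporter activity were measured in ME-180 cells. After overnight culture, cells were co-treated with 40 pM IL-6 for 5 hrs before beta-lactamase substrate loading at room temperature.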

[5] = target: Glucocorticoid receptor (Homo sapiens) (UniProt P04150); test: GR-GFP Redistribution (AID 450;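 active means compounds whose dose series gives a full or clear partial fitted curve of increased nuclear translocation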; further: potency means the concentration at half of the fitted maximal effect); settings: U2OS GR-GFP nuclear translocation, laser cytometry, 2 h
Sequence of Glucocorticoid receptor (Homo sapiens) (P04150 whole entry, looked up): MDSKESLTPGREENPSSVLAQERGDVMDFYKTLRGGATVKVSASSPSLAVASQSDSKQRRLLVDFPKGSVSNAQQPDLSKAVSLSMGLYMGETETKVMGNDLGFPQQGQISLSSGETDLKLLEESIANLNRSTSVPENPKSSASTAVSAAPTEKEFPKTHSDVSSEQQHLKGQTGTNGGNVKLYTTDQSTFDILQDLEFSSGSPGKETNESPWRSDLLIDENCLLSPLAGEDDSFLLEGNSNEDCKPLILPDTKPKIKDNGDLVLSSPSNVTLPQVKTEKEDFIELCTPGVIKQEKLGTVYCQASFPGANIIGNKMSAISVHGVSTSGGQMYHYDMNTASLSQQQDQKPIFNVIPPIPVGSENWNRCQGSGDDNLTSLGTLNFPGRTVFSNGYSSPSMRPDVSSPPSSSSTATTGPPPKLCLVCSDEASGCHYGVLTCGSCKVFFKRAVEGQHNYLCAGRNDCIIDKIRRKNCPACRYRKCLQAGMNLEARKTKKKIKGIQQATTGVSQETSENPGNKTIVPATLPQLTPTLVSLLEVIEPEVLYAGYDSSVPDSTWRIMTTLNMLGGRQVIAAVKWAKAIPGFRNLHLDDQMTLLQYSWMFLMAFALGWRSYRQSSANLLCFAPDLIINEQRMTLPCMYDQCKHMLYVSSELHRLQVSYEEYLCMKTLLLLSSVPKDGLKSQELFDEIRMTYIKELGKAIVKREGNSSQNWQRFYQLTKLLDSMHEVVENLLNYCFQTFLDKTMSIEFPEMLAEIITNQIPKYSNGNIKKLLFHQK

[6] = target: Mitogen-activated protein kinase 10 (Mus musculus) (UniProt Q61831); test: JNK3 AlphaScreen Assay (AID 530; active means well fitted curve in either direction with a large enough effect, not every such curve was filed as active;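 further: kinase came from lysate of stimulated human HepG2 cells; signal reports phosphorylation of biotinylated GST-cJun 1-79 at Ser73 with 10 µM ATP; on the % scale 0 is the no-effect control and ±100 the full control effect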)
Method in brief: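 Kinase buffer: 20 mM Tris-HCl pH 7.6, 10 mM MgCl2, 1 mM DTT, 0.1 mM Na3VO4, 0.01% Tween-20; ATP 10 uM. Substrate biotin-GST-cJun(1-79), enzyme from activated HepG2 lysates. Detection by Ser73 phospho-antibody AlphaScreen.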

[7] = target: 3',5'-cyclic-AMP phosphodiesterase 4B (Homo sapiens) (UniProt Q07343); test: qHTS Assay for Inhibitors of PDE-IV (AID 607; active means well fitted activation curve with a large enough effect in the main read-out, with a control signal flat, not every such curve was filed as active; further: % of control where 0% means no effect)
Sequence of 3',5'-cyclic-AMP phosphodiesterase 4B (Homo sapiens) (Q07343 whole entry, looked up): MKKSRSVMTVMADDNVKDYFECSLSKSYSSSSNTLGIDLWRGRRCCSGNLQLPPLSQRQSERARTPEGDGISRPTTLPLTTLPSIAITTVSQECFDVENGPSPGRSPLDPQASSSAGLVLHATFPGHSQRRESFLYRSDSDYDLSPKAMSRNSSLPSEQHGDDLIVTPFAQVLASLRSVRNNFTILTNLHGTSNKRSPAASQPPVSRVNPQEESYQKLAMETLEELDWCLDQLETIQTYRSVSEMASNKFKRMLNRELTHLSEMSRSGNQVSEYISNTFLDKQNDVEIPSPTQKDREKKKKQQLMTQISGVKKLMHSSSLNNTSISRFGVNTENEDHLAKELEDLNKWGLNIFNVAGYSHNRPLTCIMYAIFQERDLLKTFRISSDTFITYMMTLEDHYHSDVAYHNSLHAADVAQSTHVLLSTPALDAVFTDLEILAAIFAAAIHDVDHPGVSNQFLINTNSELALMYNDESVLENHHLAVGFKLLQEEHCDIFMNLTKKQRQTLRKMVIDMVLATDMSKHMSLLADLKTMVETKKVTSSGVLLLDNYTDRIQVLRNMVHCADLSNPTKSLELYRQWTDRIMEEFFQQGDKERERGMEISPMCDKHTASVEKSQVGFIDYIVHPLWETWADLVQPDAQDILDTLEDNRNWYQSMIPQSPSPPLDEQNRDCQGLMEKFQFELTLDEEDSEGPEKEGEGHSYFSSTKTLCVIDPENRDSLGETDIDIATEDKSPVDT
Method in brief: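 ACTOne HEK293 cells carry a modified cAMP-gated CNG channel and express endogenous PDE4; plated 1000 cells/well, compounds up to 22.9 uM final. Membrane-potential dye fluorescence (ex 535/em 590) was read; parental cells received 10 uM forskolin + 100 uM RO 20-1724.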

[8] = target: Guanine nucleotide-binding protein G(i) subunit alpha-1 (Homo sapiens) (UniProt P63096); test: qHTS Assay for Inhibitors of RGS12 GoLoco Motif Activity (Green Fluorophore) (AID 879);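 further: 0% = labeled peptide with Gαi1 and full inhibition = labeled peptide alone without protein; negative values mean loss of peptide binding seen as reduced polarization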
Sequence of Guanine nucleotide-binding protein G(i) subunit alpha-1 (Homo sapiens) (P63096 whole entry, looked up): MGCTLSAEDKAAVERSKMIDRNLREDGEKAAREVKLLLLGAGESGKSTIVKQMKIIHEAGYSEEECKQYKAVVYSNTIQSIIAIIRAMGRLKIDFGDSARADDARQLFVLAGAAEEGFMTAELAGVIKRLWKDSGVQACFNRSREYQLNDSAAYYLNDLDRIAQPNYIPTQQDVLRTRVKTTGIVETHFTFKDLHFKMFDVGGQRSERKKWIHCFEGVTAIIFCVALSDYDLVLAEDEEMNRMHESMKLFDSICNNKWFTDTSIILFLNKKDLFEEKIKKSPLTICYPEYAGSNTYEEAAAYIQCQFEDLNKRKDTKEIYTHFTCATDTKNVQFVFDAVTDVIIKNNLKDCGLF
Method in brief: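 A drop in FITC polarization marked displacement of the FITC-tagged RGS12 GoLoco peptide (10 nM) from Gαi1 (50 nM). Compounds were incubated 10 min at room temperature in Tris pH 7.5 buffer containing 150 mM NaCl, 0.1 mM GDP and 0.05% NP40; unlabeled peptide titration served as control.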

[9] = qHTS Assay for Identification of Small Molecule Agonists for Thrombopoietin (TPO) Signaling Pathway (AID 917); further: on the % scale 0 is the no-effect control and ±100 the full control effect
Method in brief: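 Stimulation at the TPO EC50 (26 pM final) was used to detect activators. Ba/F3 mouse cells bearing human TPO receptor and a luciferase reporter under the Glycoprotein IIb promoter were exposed to compounds for 24 hrs at 37 C.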

[10] = target: Muscarinic acetylcholine receptor M1 (Rattus norvegicus) (UniProt P08482); test: qHTS Assay for Antagonists of Acetylcholine Muscarinic M1 Receptor: Kinetic Measurement of Intracellular Calcium Response (AID 943);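 further: Fluo-4 calcium signal as peak divided by basal fluorescence over 4 min; nearly all actives have a fitted effect of over 75% in size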
Sequence of Muscarinic acetylcholine receptor M1 (Rattus norvegicus) (P08482 whole entry, looked up): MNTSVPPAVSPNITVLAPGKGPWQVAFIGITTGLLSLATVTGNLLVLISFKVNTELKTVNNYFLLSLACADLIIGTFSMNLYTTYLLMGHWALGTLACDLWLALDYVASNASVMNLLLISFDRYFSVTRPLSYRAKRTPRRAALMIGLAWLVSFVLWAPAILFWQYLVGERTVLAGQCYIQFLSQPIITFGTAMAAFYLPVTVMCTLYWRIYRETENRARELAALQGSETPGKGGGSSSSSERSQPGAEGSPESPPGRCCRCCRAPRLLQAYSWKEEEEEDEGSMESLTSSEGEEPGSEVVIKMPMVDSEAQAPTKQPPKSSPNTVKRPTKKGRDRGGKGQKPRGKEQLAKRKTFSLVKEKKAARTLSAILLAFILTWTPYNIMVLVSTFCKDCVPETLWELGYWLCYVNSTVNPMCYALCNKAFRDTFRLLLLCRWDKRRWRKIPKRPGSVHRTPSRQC
Method in brief: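 Read-out: peak over basal Fluo-4 fluorescence, kinetic at 1 Hz for 4 min after EC80 carbachol (100 nM final). Rat M1-CHO cells, dye loaded 1 h at 37C, compound added 10 min before agonist.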

[11] = target: Muscarinic acetylcholine receptor M1 (Rattus norvegicus) (UniProt P08482); test: qHTS Assay for Antagonists of Acetylcholine Muscarinic M1 Receptor: Measurement of IP-One Response (AID 944); further: nearly all actives have a fitted effect of over 75% in size
Method in brief: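 Read-out: HTRF competition between d2-IP1 and Eu-cryptate anti-IP1 antibody, emission 620 and 665 nm. Stimulus was carbachol, EC80 (200 nM), for 30 min in M1-CHO cells (rat receptor), after 10 min compound pre-treatment.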

[12] = target: Pyruvate kinase (Leishmania mexicana) (UniProt Q27686); test: qHTS Validation Assay for Inhibitors of Leishmania Mexicana Pyruvate Kinase (AID 945);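 further: 0% = DMSO only neutral control wells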
Sequence of Pyruvate kinase (Leishmania mexicana) (Q27686 2-499 E452W): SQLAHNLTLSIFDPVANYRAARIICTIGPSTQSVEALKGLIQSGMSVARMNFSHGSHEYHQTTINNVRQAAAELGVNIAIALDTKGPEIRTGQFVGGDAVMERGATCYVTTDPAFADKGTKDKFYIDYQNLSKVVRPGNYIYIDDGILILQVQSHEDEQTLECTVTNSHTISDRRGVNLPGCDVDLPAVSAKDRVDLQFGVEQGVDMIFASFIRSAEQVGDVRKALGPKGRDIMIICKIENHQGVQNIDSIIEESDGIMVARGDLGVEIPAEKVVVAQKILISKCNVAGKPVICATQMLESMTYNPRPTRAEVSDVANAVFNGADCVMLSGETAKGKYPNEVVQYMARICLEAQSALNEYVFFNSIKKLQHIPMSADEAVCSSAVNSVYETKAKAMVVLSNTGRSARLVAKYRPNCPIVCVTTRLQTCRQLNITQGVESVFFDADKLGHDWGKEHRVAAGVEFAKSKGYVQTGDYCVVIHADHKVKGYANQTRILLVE
Method in brief: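 Read-out: luminescence from PKLight stop/detection reagent, data normalized to DMSO. Reaction: 0.2 nM E451W LmPYK, 0.5 mM PEP, 0.1 mM ADP, pH 7.2, 1 h room temperature.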

[13] = target: Pyruvate kinase PKM (Homo sapiens) (UniProt P14618); test: qHTS Assay for Activators of Human Muscle Pyruvate Kinase (AID 954; active means well fitted curve in the direction sought with a large enough effect, not every such curve was filed as active;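 further: 0% = uninhibited enzyme and -100% = no enzyme or full thiadiazolimine inhibition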)
Method in brief: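 A coupled luminescent readout tracked ATP made from ADP by purified PKM2. Final conditions included 0.1 nM enzyme, PEP and ADP at 0.5 and 0.1 mM, pH 7.2 imidazole buffer with BSA, and a one-hour room-temperature reaction.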

[14] = target: Alpha-galactosidase (Coffea arabica) (UniProt Q42656); test: Counterscreen for Glucocerebrosidase Inhibitors: qHTS Assay for Coffee Bean alpha-Galactosidase at pH 4.5 (AID 957);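 further: plate controls were enzyme alone for no effect and no enzyme for full effect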
Sequence of Alpha-galactosidase (Coffea arabica) (Q42656 whole entry, looked up): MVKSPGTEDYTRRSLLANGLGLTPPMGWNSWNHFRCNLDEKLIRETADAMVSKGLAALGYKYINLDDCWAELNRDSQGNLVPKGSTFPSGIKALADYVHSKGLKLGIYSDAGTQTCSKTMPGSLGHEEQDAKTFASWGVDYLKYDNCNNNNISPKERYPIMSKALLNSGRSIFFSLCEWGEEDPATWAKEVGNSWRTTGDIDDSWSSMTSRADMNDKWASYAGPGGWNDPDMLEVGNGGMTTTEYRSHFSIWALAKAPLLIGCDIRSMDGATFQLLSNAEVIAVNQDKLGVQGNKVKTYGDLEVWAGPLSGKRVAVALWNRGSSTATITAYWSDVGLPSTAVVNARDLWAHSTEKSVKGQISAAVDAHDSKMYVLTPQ
Method in brief: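 Fluorogenic read-out: 4-methylumbelliferone at Ex 365/Em 440 nm after NaOH/glycine stop (pH 10). Enzyme 2 nM, 4-MU-alpha-galactoside 80 uM, citrate buffer pH 4.5, 20 min RT; normalized to no-enzyme and enzyme controls.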

[15] = target: Alpha-galactosidase A (Homo sapiens) (UniProt P06280); test: Counterscreen for Glucocerebrosidase Inhibitors: qHTS Assay for Human alpha-Galactosidase at pH 4.5 (AID 992); further: 0% is about no effect
Method in brief: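 Citrate buffer pH 4.5, Tween-20 0.005%. Enzyme 2 nM, substrate 80 uM, 20 min RT. Stop pH 10. Fluorescence Ex 365/Em 440. AC50 by Hill fit.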

[16] = target: alpha-glucosidase (Oryza sativa, rice) (UniProt Q653V4); test: Counterscreen for Glucocerebrosidase Inhibitors: qHTS Assay for Rice alpha-Glucosidase at pH 5.0 (AID 997);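 further: 0% = full activity with enzyme and -100% = basal without enzyme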
Method in brief: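 Endpoint fluorogenic assay at pH 5.0: compounds (0.7 nM to 77 uM) titrated against 4 nM rice enzyme and 400 uM 4-MU-alpha-glucoside for 20 min at room temperature; NaOH/glycine stop, read ex 365/em 440 nm, Hill-fitted AC50.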

[17] = target: Alpha-galactosidase (Coffea arabica) (UniProt Q42656); test: Counterscreen for Glucocerebrosidase Inhibitors: qHTS Assay for Coffee Bean alpha-Galactosidase at pH 5.9 (AID 998);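 further: plate controls were uninhibited enzyme for no effect and no-enzyme basal signal for full effect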
Method in brief: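 Fluorogenic 4-MU substrate hydrolysis, 80 uM substrate and 2 nM coffee bean alpha-galactosidase, pH 5.9 citrate buffer, 20 min at room temperature, then NaOH/glycine stop. Titration 0.7 nM–77 uM, normalized to no-enzyme and enzyme controls, AC50 via Hill equation.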

[18] = target: ATP-dependent 6-phosphofructokinase (Trypanosoma brucei brucei) (UniProt O15648); test: qHTS Assay to Find Inhibitors of T. brucei phosphofructokinase: hit validation (AID 492961)
Sequence of ATP-dependent 6-phosphofructokinase (Trypanosoma brucei brucei) (O15648 whole entry, looked up): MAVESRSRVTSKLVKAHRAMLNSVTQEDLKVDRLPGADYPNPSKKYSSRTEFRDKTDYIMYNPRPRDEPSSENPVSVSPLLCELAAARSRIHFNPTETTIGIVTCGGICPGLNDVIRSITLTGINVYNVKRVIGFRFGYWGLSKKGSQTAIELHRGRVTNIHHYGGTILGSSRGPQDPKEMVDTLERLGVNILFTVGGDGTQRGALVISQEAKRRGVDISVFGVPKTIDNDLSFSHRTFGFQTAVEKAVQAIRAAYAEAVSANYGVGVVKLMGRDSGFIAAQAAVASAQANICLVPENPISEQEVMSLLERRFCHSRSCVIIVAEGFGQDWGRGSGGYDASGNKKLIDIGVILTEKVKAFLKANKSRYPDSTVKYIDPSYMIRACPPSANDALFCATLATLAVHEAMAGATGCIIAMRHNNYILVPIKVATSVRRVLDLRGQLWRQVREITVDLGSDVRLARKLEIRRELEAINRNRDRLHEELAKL
Method in brief: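 Measures ADP output of PFK (1.25 nM) at 0.1 mM ATP, 0.5 mM F6P, pH 8.0 TEA buffer with 5 mM MgCl2. No-enzyme wells define full inhibition; uninhibited enzyme wells define zero.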

[19] = target: Ubiquitin carboxyl-terminal hydrolase 1 (Homo sapiens) (UniProt O94782); test: Inhibitors of USP1/UAF1: Pilot qHTS (AID 504865);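 further: rhodamine fluorescence freed from ubiquitin-rhodamine substrate followed over time; top concentration of the series differs between compounds; on the % scale 0 is the no-effect control and ±100 the full control effect; nearly all actives have a fitted effect of over 35% in size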
Sequence of Ubiquitin carboxyl-terminal hydrolase 1 (Homo sapiens) (O94782 whole entry, looked up): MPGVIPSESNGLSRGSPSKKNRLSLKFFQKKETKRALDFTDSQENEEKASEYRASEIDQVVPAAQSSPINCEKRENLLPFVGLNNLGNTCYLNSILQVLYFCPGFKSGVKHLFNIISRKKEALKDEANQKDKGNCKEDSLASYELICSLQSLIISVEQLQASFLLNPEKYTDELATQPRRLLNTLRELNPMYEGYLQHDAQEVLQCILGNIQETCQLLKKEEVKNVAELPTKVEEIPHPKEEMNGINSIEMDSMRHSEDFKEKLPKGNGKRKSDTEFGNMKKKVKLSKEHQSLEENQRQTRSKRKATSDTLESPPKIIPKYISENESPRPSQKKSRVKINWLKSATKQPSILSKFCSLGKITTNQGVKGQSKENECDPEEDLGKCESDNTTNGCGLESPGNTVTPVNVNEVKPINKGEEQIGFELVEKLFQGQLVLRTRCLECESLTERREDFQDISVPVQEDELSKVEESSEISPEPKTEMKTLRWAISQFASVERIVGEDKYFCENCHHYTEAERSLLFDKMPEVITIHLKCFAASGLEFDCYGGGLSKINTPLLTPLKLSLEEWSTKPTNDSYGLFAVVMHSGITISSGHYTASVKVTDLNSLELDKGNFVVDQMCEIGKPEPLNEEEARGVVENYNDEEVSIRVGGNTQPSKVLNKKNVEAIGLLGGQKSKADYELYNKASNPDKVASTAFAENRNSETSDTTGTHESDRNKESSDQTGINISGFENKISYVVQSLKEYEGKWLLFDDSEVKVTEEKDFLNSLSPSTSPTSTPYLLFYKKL
Method in brief: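 USP1/UAF1 complex at 1 nM preincubated 15 min at room temperature with compound, then Ub-Rho substrate added at 150 nM final. Fluorescence (480/540 nm) read kinetically in 50 mM HEPES pH 7.8, 0.5 mM EDTA, 1 mM TCEP, 0.1 mg/ml BSA, 0.01% Tween-20.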

[20] = target: Luciferin 4-monooxygenase (Photinus pyralis) (UniProt P08659); test: Biochemical firefly luciferase enzyme assay for NPC (AID 624030);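 further: purified P. pyralis luciferase at 10 nM with luciferin and ATP substrate; 0% = DMSO and -100% = full luciferase inhibition by PTC124 control; nearly all actives have a fitted effect of over 70% in size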
Method in brief: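 Direct inhibition of firefly luciferase enzyme (10 nM final, 50 mM Tris Acetate) assessed by luminescence within 5 minutes. Percent activity scaled between DMSO and PTC124 positive control, with concentration-effect curves classified by fit quality and response.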

[21] = S16 Schwann cell viability assay (CellTiter-Glo assay) (AID 624031);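 further: cellular ATP luminescence as a viability measure; plate controls were DMSO-treated cells for no effect and cell-free wells for full effect; nearly all actives have a fitted effect of over 70% in size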
Method in brief: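 This viability control uses native rat S16 Schwann cells grown in DMEM plus 10% FBS. After a 24 h compound treatment at 37 °C, CellTiter-Glo luminescence reports ATP content, scaled against DMSO-treated and cell-free wells.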

[22] = S16 Schwann cell PMP22 intronic element firefly luciferase assay (AID 624032);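 further: plate controls were DMSO for no effect and PTC124 positive control mean for full effect; nearly all actives have a fitted effect of over 30% in size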
Method in brief: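 Luciferase reporter of PMP22 intronic-element expression in stably transfected S16 rat Schwann cells, read by ONE-Glo luminescence after 24 h compound exposure at 37 C. Activity scaled between DMSO (0%) and positive-control PTC124; concentration-effect curves quality-classified.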

[23] = S16 Schwann cell PMP22 intronic element beta-lactamase assay (AID 624044; calls by dose curve;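 further: 0% = DMSO and -100% = potassium clavulanate positive control; nearly all actives have a fitted effect of over 15% in size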)
Method in brief: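 Beta-lactamase reporter under a PMP22 intronic regulatory element in stable S16 rat Schwann cells; 24 h compound exposure. 460 nm blue signal normalized between DMSO (0%) and potassium clavulanate, with 535 nm FRET tracking viability; curves classed by r2 and response.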

[24] = qHTS profiling for inhibitors of Plasmodium falciparum proliferation (AID 504749);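 further: 0% = DMSO vehicle and full inhibition = artemisinin control; nearly all actives have a fitted effect of over 60% in size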; settings: P. falciparum in erythrocytes, SYBR Green DNA, 72 h, at 28.7 µM (top of the series)
Method in brief: (§1)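 In a 72 h erythrocytic culture (37 C, humidified, 5% CO2) at 2.5% hematocrit and 0.3% starting parasitemia, compounds were tested; SYBR Green I in detergent lysis buffer stained parasite DNA overnight.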

3D7 = test: as above; settings: P. falciparum in erythrocytes, SYBR Green DNA, 72 h; series mostly up to 28.7 µM
Method in brief: as §1

7G8 = test: as above; settings: P. falciparum in erythrocytes, SYBR Green DNA, 72 h; series mostly up to 28.7 µM
Method in brief: as §1

AA1029 = test: as above; settings: P. falciparum in erythrocytes, SYBR Green DNA, 72 h; series mostly up to 28.7 µM
Method in brief: as §1

AS120 = test: as above; settings: P. falciparum in erythrocytes, SYBR Green DNA, 72 h; series mostly up to 28.7 µM
Method in brief: as §1

ATS189 = test: as above; settings: P. falciparum in erythrocytes, SYBR Green DNA, 72 h; series mostly up to 28.7 µM
Method in brief: as §1

ATS95 = test: as above; settings: P. falciparum in erythrocytes, SYBR Green DNA, 72 h; series mostly up to 28.7 µM
Method in brief: as §1

C2A = test: as above; settings: P. falciparum in erythrocytes, SYBR Green DNA, 72 h; series mostly up to 28.7 µM
Method in brief: as §1

CP185 = test: as above; settings: P. falciparum in erythrocytes, SYBR Green DNA, 72 h; series mostly up to 28.7 µM
Method in brief: as §1

CP191 = test: as above; settings: P. falciparum in erythrocytes, SYBR Green DNA, 72 h; series mostly up to 28.7 µM
Method in brief: as §1

CP192 = test: as above; settings: P. falciparum in erythrocytes, SYBR Green DNA, 72 h; series mostly up to 28.7 µM
Method in brief: as §1

CP194 = test: as above; settings: P. falciparum in erythrocytes, SYBR Green DNA, 72 h; series mostly up to 28.7 µM
Method in brief: as §1

CP201 = test: as above; settings: P. falciparum in erythrocytes, SYBR Green DNA, 72 h; series mostly up to 28.7 µM
Method in brief: as §1

CP203 = test: as above; settings: P. falciparum in erythrocytes, SYBR Green DNA, 72 h; series mostly up to 28.7 µM
Method in brief: as §1

CP211 = test: as above; settings: P. falciparum in erythrocytes, SYBR Green DNA, 72 h; series mostly up to 28.7 µM
Method in brief: as §1

CP215 = test: as above; settings: P. falciparum in erythrocytes, SYBR Green DNA, 72 h; series mostly up to 28.7 µM
Method in brief: as §1

C[C@@H](Cc1ccc(O)cc1)NC[C@@H](O)c1cc(O)cc(O)c1
inactive: activity change, negative = inhibition ([1]; at 17.2 µM (top of the series)) -20.6% | activity change, negative = inhibition ([1]; at 38 µM (top of the series)) -23% | Potency [2] | activity change, negative = inhibition ([3]; at 17.2 µM (top of the series)) -2.14% | activity change, negative = inhibition ([3]; at 38 µM (top of the series)) -6.03% | activity, negative = inhibition ([4]; at 17.2 µM (top of the series)) -8.37% | activity, negative = inhibition ([4]; at 38 µM (top of the series)) -28.1% | Potency [5] > 46 µM and > 20.6 µM | Potency [6] | outcome [7] | outcome [8] | outcome [9] | Potency [10] | Potency [11] | outcome [12] | outcome [13] | outcome [14] | outcome [15] | outcome [16] | outcome [17] | outcome [18] | Potency [19] | outcome [20] | outcome [21] | outcome [22] | outcome [23] | activity, negative = inhibition ([24]; parasite line A) 13.4% | activity, negative = inhibition ([24]; parasite line B) 5.16% | Potency (3D7) | Potency (7G8) | Potency (AA1029) | Potency (AS120) | Potency (ATS189) | Potency (ATS95) | Potency (C2A) | Potency (CP185) | Potency (CP191) | Potency (CP192) | Potency (CP194) | Potency (CP201) | Potency (CP203) | Potency (CP211) | Potency (CP215)

Reference: PubChem BioAssay (NCATS)
